From the supplement of paper PMC10849652
Targets with a hit are over-represented here; the source holds about 7,900 in all. About 0.6% of all pairs of compound and target were hits. Unmarked numbers belong to inactive results.

Columns and labels:
Assay in all cases: log2 fold change, soluble protein after heating vs DMSO (PISA); higher = thermal stabilisation; K562 cells, 10 uM, 30 min; active = over 0.2 and 3.5 SD of the protein, either way, in both replicates (recomputed)
[1] = compound: CS(=O)(=O)c1ccc(-c2cnc(N)c(C(=O)Nc3ccccc3)n2)cc1
Outline: (§1)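 K562 cells (2×10^6 cells/mL) were treated with 10 μM compound for 30 min, and aliquots were heated for 3 min over 48°C-58°C. Pooled aliquots were extracted in PBS with 0.5% NP-40 at 4°C, and the supernatant after 21,000xg for 90 min was measured by TMTpro 16plex LC-MS/MS with channel sums equalised. Reported thermal stability, relative to control samples and from duplicates, is a log2 fold change.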

crizotinib = compound: C[C@@H](Oc1cc(-c2cnn(C3CCNCC3)c2)cnc1N)c1c(Cl)ccc(F)c1Cl [crizotinib]
Outline: as §1

[2] = compound: C[C@@H]1COCCN1C2=NC(=NC(=C2)C3(CC3)S(=O)(=O)C)C4=C5C=CNC5=CC=C4
Outline: as §1

[3] = compound: C[C@H](C1=CC=C(C=C1)C(=O)NC2=C3C=CNC3=NC=C2)N
Outline: as §1

duvelisib = compound: C[C@H](Nc1ncnc2nc[nH]c12)c1cc2cccc(Cl)c2c(=O)n1-c1ccccc1 [duvelisib]
Outline: as §1

gandotinib = compound: Cc1cc(Nc2cc(CN3CCOCC3)c3nc(C)c(Cc4ccc(Cl)cc4F)n3n2)n[nH]1 [gandotinib]
Outline: as §1

tozasertib = compound: Cc1cc(Nc2cc(N3CCN(C)CC3)nc(Sc3ccc(NC(=O)C4CC4)cc3)n2)n[nH]1 [tozasertib]
Outline: as §1

[4] = compound: Cc1cc(SCc2sc(-c3ccc(C(F)(F)F)cc3)nc2C)ccc1OCC(=O)O
Outline: as §1

doramapimod = compound: Cc1ccc(-n2nc(C(C)(C)C)cc2NC(=O)Nc2ccc(OCCN3CCOCC3)c3ccccc23)cc1 [doramapimod]
Outline: as §1

ispinesib = compound: Cc1ccc(C(=O)N(CCCN)[C@@H](c2nc3cc(Cl)ccc3c(=O)n2Cc2ccccc2)C(C)C)cc1 [ispinesib]
Outline: as §1

bafetinib = compound: Cc1ccc(NC(=O)c2ccc(CN3CC[C@H](N(C)C)C3)c(C(F)(F)F)c2)cc1Nc1nccc(-c2cncnc2)n1 [bafetinib]
Outline: as §1

[5] = compound: Cc1cccc(CC(=O)N2CCc3c2ccc(-c2cn(C)c4ncnc(N)c24)c3F)n1
Outline: as §1

nilotinib = compound: Cc1cn(-c2cc(NC(=O)c3ccc(C)c(Nc4nccc(-c5cccnc5)n4)c3)cc(C(F)(F)F)c2)cn1 [nilotinib]
Outline: as §1

[6] = compound: Cc1nc(Nc2n[nH]c3c2CN(C(=O)N[C@H](CN(C)C)c2ccccc2)C3(C)C)c2sccc2n1
Outline: as §1

dasatinib = compound: Cc1nc(Nc2ncc(C(=O)Nc3c(C)cccc3Cl)s2)cc(N2CCN(CCO)CC2)n1 [dasatinib]
Outline: as §1

[7] = compound: Cc1ncc(-c2ccnc(Nc3ccc(S(C)(=O)=O)cc3)n2)n1C(C)C
Outline: as §1

[8] = compound: Cn1cc(-c2ccc3c(c2)CCN3C(=O)Cc2cccc(C(F)(F)F)c2)c2c(N)ncnc21
Outline: as §1

[9] = compound: Cn1cc(-c2ccc3nnc(C(F)(F)c4ccc5ncccc5c4)n3n2)cn1
Outline: as §1

tipifarnib = compound: Cn1cncc1[C@@](N)(c1ccc(Cl)cc1)c1ccc2c(c1)c(-c1cccc(Cl)c1)cc(=O)n2C [tipifarnib]
Outline: as §1

mubritinib = compound: FC(F)(F)c1ccc(/C=C/c2nc(COc3ccc(CCCCn4ccnn4)cc3)co2)cc1 [mubritinib]
Outline: as §1

UniProt Q9UQB8, sequence (Q9UQB8 whole entry, looked up): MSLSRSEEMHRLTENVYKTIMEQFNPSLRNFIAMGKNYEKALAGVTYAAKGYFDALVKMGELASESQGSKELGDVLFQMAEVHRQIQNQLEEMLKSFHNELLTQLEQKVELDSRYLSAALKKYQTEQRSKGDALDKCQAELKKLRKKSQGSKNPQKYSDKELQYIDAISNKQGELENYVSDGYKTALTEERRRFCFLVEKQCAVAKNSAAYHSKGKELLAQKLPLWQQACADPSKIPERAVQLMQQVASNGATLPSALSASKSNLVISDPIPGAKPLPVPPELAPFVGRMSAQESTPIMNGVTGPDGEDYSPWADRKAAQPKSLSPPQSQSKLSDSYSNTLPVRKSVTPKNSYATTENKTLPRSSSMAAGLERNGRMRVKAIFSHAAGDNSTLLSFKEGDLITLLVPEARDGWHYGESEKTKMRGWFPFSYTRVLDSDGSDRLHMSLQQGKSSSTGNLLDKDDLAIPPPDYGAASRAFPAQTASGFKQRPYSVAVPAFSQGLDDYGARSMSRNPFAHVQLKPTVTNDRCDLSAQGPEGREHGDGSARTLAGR
UniProt Q93084, sequence (Q93084 whole entry, looked up): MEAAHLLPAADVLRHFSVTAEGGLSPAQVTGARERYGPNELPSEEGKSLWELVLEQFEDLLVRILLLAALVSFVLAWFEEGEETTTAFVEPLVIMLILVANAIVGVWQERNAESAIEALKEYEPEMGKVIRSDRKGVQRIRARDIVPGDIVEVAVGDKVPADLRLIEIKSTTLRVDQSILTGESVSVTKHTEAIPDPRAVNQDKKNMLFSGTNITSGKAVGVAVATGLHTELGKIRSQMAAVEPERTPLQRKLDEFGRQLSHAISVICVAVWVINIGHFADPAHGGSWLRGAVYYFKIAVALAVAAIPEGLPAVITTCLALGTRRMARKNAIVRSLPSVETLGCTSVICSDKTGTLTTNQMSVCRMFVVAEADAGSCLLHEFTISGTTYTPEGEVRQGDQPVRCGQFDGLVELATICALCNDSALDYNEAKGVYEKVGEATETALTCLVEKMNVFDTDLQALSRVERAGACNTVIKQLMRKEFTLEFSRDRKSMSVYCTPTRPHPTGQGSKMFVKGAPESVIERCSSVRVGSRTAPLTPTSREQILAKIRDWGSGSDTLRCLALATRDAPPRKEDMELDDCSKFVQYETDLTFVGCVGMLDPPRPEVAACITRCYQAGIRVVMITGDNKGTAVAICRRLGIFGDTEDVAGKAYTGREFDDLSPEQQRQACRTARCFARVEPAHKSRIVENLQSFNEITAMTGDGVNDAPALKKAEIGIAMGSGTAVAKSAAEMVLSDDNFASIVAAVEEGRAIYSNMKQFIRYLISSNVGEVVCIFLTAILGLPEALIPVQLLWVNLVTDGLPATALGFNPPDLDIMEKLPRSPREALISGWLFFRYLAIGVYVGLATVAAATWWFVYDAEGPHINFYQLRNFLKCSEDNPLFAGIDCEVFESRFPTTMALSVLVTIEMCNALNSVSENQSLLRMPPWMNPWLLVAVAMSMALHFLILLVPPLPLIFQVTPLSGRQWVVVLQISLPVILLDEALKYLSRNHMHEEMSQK
UniProt O00244, sequence (O00244 whole entry, looked up): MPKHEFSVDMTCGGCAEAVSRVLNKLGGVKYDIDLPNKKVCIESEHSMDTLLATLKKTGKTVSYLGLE
UniProt P56385, sequence (P56385 whole entry, looked up): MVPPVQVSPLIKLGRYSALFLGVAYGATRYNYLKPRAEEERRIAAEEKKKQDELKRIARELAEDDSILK
UniProt Q9NSY1, sequence (Q9NSY1 whole entry, looked up): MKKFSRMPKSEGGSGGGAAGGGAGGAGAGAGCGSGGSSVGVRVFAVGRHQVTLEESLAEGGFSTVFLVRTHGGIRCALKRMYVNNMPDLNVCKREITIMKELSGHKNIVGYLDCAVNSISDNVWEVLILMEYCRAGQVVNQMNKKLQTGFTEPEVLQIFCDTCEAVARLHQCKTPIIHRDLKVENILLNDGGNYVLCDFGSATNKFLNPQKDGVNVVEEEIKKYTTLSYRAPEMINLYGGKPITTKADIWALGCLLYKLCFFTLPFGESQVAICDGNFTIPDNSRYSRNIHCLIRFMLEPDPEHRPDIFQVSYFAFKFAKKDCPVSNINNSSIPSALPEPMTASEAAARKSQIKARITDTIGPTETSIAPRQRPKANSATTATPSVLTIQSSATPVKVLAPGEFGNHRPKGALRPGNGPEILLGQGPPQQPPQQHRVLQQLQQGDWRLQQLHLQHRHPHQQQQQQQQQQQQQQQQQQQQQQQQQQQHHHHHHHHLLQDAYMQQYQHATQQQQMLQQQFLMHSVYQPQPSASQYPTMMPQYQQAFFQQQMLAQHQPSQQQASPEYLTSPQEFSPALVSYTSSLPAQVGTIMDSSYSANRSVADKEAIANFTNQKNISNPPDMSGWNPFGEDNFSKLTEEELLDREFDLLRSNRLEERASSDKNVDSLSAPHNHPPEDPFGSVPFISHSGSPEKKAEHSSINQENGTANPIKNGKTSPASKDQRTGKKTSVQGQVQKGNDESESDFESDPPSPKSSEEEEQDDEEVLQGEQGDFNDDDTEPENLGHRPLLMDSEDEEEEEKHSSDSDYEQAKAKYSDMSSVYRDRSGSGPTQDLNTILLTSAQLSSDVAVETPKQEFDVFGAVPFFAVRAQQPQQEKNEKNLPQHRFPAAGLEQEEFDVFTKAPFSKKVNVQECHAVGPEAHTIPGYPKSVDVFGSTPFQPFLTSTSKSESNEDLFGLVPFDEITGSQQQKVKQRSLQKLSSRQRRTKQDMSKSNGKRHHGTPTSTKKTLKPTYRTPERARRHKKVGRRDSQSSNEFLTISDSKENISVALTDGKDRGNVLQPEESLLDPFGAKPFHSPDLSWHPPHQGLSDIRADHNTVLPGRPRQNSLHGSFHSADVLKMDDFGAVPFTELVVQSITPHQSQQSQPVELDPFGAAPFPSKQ
UniProt Q13795, sequence (Q13795 whole entry, looked up): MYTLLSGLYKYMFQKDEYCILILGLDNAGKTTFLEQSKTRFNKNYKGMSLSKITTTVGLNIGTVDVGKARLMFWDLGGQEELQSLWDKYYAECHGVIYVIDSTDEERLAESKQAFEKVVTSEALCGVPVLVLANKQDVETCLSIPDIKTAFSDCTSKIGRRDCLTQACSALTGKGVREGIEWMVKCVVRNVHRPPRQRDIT
UniProt Q9Y4P1, sequence (Q9Y4P1 whole entry, looked up): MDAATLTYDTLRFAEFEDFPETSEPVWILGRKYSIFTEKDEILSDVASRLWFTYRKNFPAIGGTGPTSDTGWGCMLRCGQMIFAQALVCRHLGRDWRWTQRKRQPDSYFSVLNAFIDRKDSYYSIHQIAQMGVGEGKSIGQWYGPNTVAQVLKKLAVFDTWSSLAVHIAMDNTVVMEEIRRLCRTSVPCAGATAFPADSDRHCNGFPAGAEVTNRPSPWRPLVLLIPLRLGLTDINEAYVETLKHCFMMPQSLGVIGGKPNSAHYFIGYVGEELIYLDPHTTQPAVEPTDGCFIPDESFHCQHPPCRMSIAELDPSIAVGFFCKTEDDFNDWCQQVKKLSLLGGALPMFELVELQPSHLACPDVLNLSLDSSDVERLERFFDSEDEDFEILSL
UniProt O00116, sequence (O00116 whole entry, looked up): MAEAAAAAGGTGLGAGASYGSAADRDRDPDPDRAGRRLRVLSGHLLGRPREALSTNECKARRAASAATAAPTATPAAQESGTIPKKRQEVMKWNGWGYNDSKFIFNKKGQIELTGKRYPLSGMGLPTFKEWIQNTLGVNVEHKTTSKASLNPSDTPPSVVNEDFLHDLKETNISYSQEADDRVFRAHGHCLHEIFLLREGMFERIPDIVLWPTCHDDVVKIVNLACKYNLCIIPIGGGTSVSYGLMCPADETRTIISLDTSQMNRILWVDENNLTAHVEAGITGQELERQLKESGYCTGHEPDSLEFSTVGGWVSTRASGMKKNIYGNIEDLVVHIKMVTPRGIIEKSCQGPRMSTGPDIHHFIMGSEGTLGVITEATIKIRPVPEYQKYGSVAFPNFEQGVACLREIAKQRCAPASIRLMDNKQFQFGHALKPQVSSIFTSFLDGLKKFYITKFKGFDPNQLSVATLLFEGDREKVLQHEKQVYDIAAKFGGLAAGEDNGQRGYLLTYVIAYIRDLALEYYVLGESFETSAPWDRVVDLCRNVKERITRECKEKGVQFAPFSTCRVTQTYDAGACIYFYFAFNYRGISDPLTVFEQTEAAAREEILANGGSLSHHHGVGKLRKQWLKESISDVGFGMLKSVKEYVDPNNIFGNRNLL
UniProt O95433, sequence (O95433 whole entry, looked up): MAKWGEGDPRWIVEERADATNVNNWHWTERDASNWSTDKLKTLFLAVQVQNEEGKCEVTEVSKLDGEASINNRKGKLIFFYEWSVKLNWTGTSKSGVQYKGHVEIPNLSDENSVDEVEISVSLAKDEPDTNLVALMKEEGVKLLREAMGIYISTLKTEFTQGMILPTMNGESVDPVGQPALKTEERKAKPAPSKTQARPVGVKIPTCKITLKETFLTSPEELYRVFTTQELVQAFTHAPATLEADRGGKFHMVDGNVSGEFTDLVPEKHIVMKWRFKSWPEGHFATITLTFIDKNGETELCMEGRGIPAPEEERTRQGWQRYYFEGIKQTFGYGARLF
UniProt P36405, sequence (P36405 whole entry, looked up): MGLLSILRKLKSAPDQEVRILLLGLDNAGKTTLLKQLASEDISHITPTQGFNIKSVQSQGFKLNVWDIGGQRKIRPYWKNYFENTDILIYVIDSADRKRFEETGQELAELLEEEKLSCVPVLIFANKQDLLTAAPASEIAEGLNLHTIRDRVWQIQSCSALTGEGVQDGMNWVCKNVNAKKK
UniProt Q16864, sequence (Q16864 whole entry, looked up): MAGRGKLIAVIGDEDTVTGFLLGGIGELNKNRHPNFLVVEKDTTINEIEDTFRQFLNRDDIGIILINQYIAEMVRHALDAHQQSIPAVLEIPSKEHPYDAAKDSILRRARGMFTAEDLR

Target | log2 fold change [1] | log2 fold change (crizotinib) | log2 fold change [2] | log2 fold change [3] | log2 fold change (duvelisib) | log2 fold change (gandotinib) | log2 fold change (tozasertib) | log2 fold change [4] | log2 fold change (doramapimod) | log2 fold change (ispinesib) | log2 fold change (bafetinib) | log2 fold change [5] | log2 fold change (nilotinib) | log2 fold change [6] | log2 fold change (dasatinib) | log2 fold change [7] | log2 fold change [8] | log2 fold change [9] | log2 fold change (tipifarnib) | log2 fold change (mubritinib)
ATP2A3 isoform 2 (UniProt Q93084) | -0.003 | 0.084 | -0.048 | -0.022 | 0.025 | -0.068 | -0.036 | -0.025 | -0.023 | -0.091 | -0.063 | -0.001 | -0.057 | -0.064 | -0.005 | 0.058 | -0.014 | 0.076 | 0.025 | -0.044
AHSA1 (UniProt O95433) | 0.035 | 0.034 | 0.058 | -0.026 | 0.027 | -0.077 | 0.015 | 0.023 | -0.029 | -0.003 | -0.059 | 0.013 | -0.052 | -0.035 | -0.096 | -0.018 | 0.065 | 0.009 | -0.056 | 0.038
ATG4B isoform 2 (UniProt Q9Y4P1) | 0.078 | -0.361 | 0.056 | -0.004 | -0.024 | -0.12 | -0.286 | 0.184 | 0.003 | -0.277 | 0.004 | 0.073 | -0.061 | -0.035 | -0.242 | -0.041 | 0.022 | 0.13 | -0.402 | 0.073
AMFR (UniProt Q9UKV5) | -0.008 | -0.04 | 0.018 | -0.034 | 0.028 | 0.012 | -0.029 | 0.071 | 0.057 | -0.331 (active) | -0.095 | 0.099 | -0.051 | -0.016 | -0.094 | 0.049 | 0.029 | -0.06 | 0.05 | -0.018
ATP6V1F isoform 2 (UniProt Q16864) | -0.303 | 0.034 | -0.025 | -0.031 | 0.309 | 0.138 | 0.06 | -0.043 | 0.007 | 0.076 | 0 | -0.053 | 0.078 | -0.03 | 0.034 | -0.028 | 0.101 | 0.132 | 0.32 | 0.045
AGPS (UniProt O00116) | 0.016 | -0.038 | 0.048 | -0.053 | 0.099 | -0.047 | -0.005 | 0.19 | 0.018 | 0.015 | -0.068 | 0.025 | 0.039 | -0.012 | -0.023 | 0.006 | 0.09 | 0.01 | 0.032 | 0.112
ARFRP1 (UniProt Q13795) | -0.024 | -0.004 | 0.091 | -0.027 | 0.019 | -0.159 | -0.03 | -0.069 | 0.003 | 0.027 | 0.025 | 0.327 (active) | -0.061 | -0.014 | -0.017 | 0.112 | 0.11 | -0.003 | -0.069 | -0.019
ARL3 (UniProt P36405) | 0.029 | 0.041 | 0.019 | -0.017 | 0.08 | 0.025 | 0.033 | -0.012 | -0.003 | 0.063 | -0.024 | -0.029 | 0.011 | 0.006 | 0.001 | -0.003 | 0.022 | -0.018 | -0.034 | 0.029
BAIAP2 (UniProt Q9UQB8) | 0.023 | -0.115 | 0 | -0.039 | 0.014 | -0.053 | -0.061 | 0.08 | 0.086 | -0.057 | -0.009 | 0.032 | -0.061 | -0.05 | -0.066 | -0.038 | 0.03 | -0.032 | -0.035 | 0.06
BMP2K (UniProt Q9NSY1) | 0.136 | 0.411 (active) | 0 | 0.402 (active) | -0.078 | 0.319 | 0.318 | -0.051 | 0.024 | -0.017 | 0.037 | -0.107 | -0.067 | 0.534 (active) | 0 | 0.34 | -0.016 | -0.036 | 0.016 | -0.042
ARFGAP2 (UniProt Q8N6H7) | -0.04 | 0.042 | 0.062 | 0.007 | 0.033 | -0.101 | 0.026 | 0.066 | -0.009 | 0.039 | -0.006 | -0.008 | -0.045 | -0.063 | -0.096 | 0.035 | -0.024 | -0.024 | -0.059 | 0.041
AGO1 (UniProt Q9UL18) | -0.071 | -0.064 | -0.007 | 0.006 | -0.116 | 0.094 | -0.153 | 0.002 | -0.066 | 0.125 | -0.036 | -0.085 | 0.185 | 0.34 | -0.019 | -0.164 | -0.073 | -0.133 | 0.057 | -0.066
ATP5ME (UniProt P56385) | -0.016 | 0.101 | 0.102 | -0.046 | 0 | 0.001 | 0.008 | -0.016 | 0.033 | 0.078 | -0.071 | -0.051 | 0.022 | 0.008 | 0.084 | -0.046 | 0.001 | 0.103 | -0.031 | 0.023
ATOX1 (UniProt O00244) | -0.051 | -0.057 | 0.235 | -0.269 | 0.144 | 0.068 | 0.038 | -0.071 | 0.051 | 0.212 | -0.02 | 0.043 | 0.047 | 0.036 | 0.161 | -0.009 | 0.174 | -0.084 | -0.404 (active) | 0.004
AGRN (UniProt O00468) | -0.078 | -0.01 | -0.073 | -0.021 | -0.162 | -0.012 | 0.026 | 0.24 | 0.062 | 0.009 | 0.006 | 0.001 | -0.034 | -0.035 | 0.355 | -0.086 | 0.03 | 0.162 | 0.165 | -0.079
BRIP1 (UniProt Q9BX63) | 0.13 | 0.019 | 0.151 | -0.005 | 0.042 | -0.035 | 0.183 | 0.009 | -0.088 | 0.018 | -0.135 | -0.011 | -0.069 | 0.036 | -0.09 | -0.071 | 0.02 | -0.197 | -0.101 | –
